Compounds with a hit are over-represented: about 28% of the library has one in this group of screens.
CYP2C9 act – human CYP2C9 activators, primary screen, biochemical, luminescence. Cytochrome P450 2C9 (Homo sapiens), P11712. recombinant CYP2C9, luciferin-H conversion; hits give high values; factor 1 = untreated enzyme, 0 = blocked. activation factor at 5 µM. actives 1.4% (n = 96,000);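 active means activation factor of 2 or more for CYP2C9 at a 5 µM dose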;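 further: 0 = sulfaphenazole-blocked wells and 1 = vehicle-only wells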
Target sequence (P11712 whole entry, looked up): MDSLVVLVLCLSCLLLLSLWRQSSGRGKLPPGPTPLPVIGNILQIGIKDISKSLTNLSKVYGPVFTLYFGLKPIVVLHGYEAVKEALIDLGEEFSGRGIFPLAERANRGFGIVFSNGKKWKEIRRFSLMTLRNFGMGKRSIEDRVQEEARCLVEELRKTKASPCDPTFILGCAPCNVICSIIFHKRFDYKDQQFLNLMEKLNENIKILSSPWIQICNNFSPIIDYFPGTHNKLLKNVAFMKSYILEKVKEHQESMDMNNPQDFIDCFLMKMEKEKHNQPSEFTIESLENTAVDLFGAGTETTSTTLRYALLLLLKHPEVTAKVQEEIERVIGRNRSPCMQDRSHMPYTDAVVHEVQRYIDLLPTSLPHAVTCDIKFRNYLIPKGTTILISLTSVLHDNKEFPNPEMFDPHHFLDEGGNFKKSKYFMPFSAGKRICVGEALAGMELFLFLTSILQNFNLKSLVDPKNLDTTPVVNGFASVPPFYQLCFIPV
CYP2C19 act – human CYP2C19 activators, primary screen, biochemical, luminescence | activation factor at 5 µM | AID 1025, 2008 | 96,000 tested, under 10 active | recombinant CYP2C19, luciferin-H EGE luminescence; hits give high values; 0 = fully inhibited enzyme, 1 = untreated enzyme | Cytochrome P450 2C19 (Homo sapiens), P33261;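 active means activation factor of at least 2 at 5 µM in the primary screen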;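 further: 0 = wells with 2.5 mM tranylcypromine and 1 = vehicle-only wells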
CD11b adhes inh – inhibitors of CD11b/CD18 adhesion to fibrinogen, primary screen, K562 cells, luminescence; ATPlite luminescence; Mn2+ added to activate the integrin; AID 1497, 2009; actives 0.54% (n = 93,000); inhibition, % at 10 µM; Integrin beta-2 (Homo sapiens) + Integrin alpha-M (Homo sapiens), P05107+P11215;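 active means primary inhibition of 50% or more at 10 µM, then 40% or more on retest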
CYP2C9 inhib – blockers of cytochrome P450 2C9 activity – biochemical, luminescence, ADME assay, primary screen. CYP2C9 Supersomes, luciferin-H conversion. actives 20% (n = 96,000). AID 777, 2007. inhibition, % at 5 µM. P11712;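 active means blocking of liver enzyme CYP2C9 beyond about 50% at 5 µM, limit read from the data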
CD11b adhes enh – enhancers of CD11b/CD18 adhesion to fibrinogen, primary screen, K562 cells, luminescence. Integrin beta-2 (Homo sapiens) + Integrin alpha-M (Homo sapiens), P05107+P11215. ATPlite luminescence. activation, % at 10 µM. actives 0.07% (n = 93,000);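 active means 10 µM primary screen giving 50% or more activity, confirmed by 40% or more on retest at that dose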
CYP2C19 inhib – blockers of cytochrome P450 2C19 activity – biochemical, luminescence, ADME assay, primary screen | P33261 | CYP2C19 Supersomes, luciferin-H EGE luminescence, 30 min | inhibition, % at 5 µM | actives 21% (n = 96,000) | AID 778, 2007;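 active means CYP2C19 inhibition above a set limit at 5 µM in the primary screen, cut at about 50% in these data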;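 further: plate controls were negative control wells for no effect and 2.5 mM tranylcypromine positive control for full effect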
* marks the source's active call; other numbers are inactive results; · = no result shown.

SMILES	CYP2C9 act	CYP2C19 act	CD11b adhes inh	CYP2C9 inhib	CD11b adhes enh	CYP2C19 inhib
CC(C)N=C(NC#N)SCc1ccc(F)cc1	0.4	0.1	14	63*	3	95*
O=C(CSc1nc(-c2ccccc2)nn1C(=O)c1ccccc1)Nc1cccc([N+](=O)[O-])c1	0.3	0.6	·	68*	·	42
Cc1c(C(=O)N2CCN(CCc3ccccc3)CC2)oc2ccccc12	1.3	0.3	14	-25	1	73*
CC(C)COC(=S)Nc1ccccc1	0.8	0.2	-2	23	-2	78*
CCN(CC)C(=O)CSc1nc2ccccc2c(=O)n1CCC(=O)NCc1ccc(F)cc1	0.1	0.4	7	92*	1	57*
COc1c(F)c(F)c(C(=O)Nc2ccccc2N2CCN(C(C)=O)CC2)c(F)c1F	0.9	0.9	-2	7	55	9
COCCn1nnnc1C(c1ccccc1OC)N1CCN(c2ccccc2)CC1 (stereo not given)	0.9	0.7	-9	10	-1	34
CCC(C(=O)Nc1cccc(C(F)(F)F)c1)c1ccccc1 (stereo not given)	0.3	0.4	·	71*	·	56*
Cc1ccc2c(c1)N(CC(=O)NC1CCCCC1C)C(=O)CO2 (stereo not given)	1.1	0.6	8	-12	-7	43
COc1cc(NC(=O)C2CCCN2S(=O)(=O)c2cccc3cccnc23)cc(OC)c1OC (stereo not given)	0.2	1	-6	83*	-2	-1
Cc1ccc(C)c(NC(=S)NC(NC(=O)N(C)C)C(Cl)(Cl)Cl)c1 (stereo not given)	0.2	0.3	-26	78*	4	70*
CC1=NOC(=O)/C1=C/c1ccc(-c2ccc(Cl)cc2)o1	0.3	0.2	94*	68*	-6	76*
Cc1cccc(C(O)(C(=O)NNc2ccc3ccccc3n2)c2cccc(C)c2)c1	·	·	7	·	17	·
Cc1ccc(C(=O)N2CCCC(c3nc4c(nnn4Cc4ccccc4)c(=O)[nH]3)C2)cc1 (stereo not given)	0.5	0.9	9	47	0	10
COCCOC(=O)C1=C(C)NC(SCC(=O)NC(C)(C)C)=C(C#N)C1c1ccco1 (stereo not given)	0.1	0.2	-7	86*	-2	82*
CCOc1ccc(-c2[nH]ncc2-c2csc(C)n2)c(O)c1	·	·	0	·	-7	·
CCN1CCN(c2ncnc3c2sc2nc(N4CCOCC4)c4c(c23)CCC4)CC1	0.5	0.3	1	54*	-6	73*
COc1ccc(Cc2nnc(SCC(=O)NCc3ccco3)o2)cc1	0.6	0.6	14	42	-5	42
O=C(O)c1cnn2c(C(F)(F)F)cc(-c3ccco3)nc12	1	1.2	5	-1	-1	-17
COc1ccc(-c2cc(C(F)(F)F)nc(-n3ccnc3C)n2)cc1	·	·	-8	·	6	·
Cc1noc(C)c1CSCC(=O)N1CCN(c2ccc([N+](=O)[O-])cc2)CC1	0.9	1	31	10	-4	-4
COc1ccc(CSc2nc(C)cc(=O)[nH]2)cc1	0.6	0.7	-8	36	-3	32
COc1ccccc1C1C(C(N)=O)=C(C)Nc2nc(-c3ccc(Cl)cc3)nn21 (stereo not given)	0.9	0.6	1	6	-1	41
O=C(CSc1cn(Cc2ccccc2)c2ccccc12)Nc1nccs1	0	0	9	99*	3	96*
COc1ccc(S(=O)(=O)N2CCN(S(=O)(=O)c3ccc4c(c3)OCCO4)CC2)cc1	1	1	-12	4	2	2
SMILES	CYP2C9 act	CYP2C19 act	CD11b adhes inh	CYP2C9 inhib	CD11b adhes enh	CYP2C19 inhib
Cc1ccc(C)c(NC(=O)CCc2ccc(S(=O)(=O)NC3CCCCC3)cc2)c1	0.2	0.2	9	76*	-4	84*
COc1ccc(-n2c(C)cc(SC)c(C(C)=O)c2=S)cc1	1	0.6	-3	-3	-4	38
O=C(O)c1cccc(S(=O)(=O)NCC2CCCO2)c1 (stereo not given)	1.2	1.2	-10	-19	2	-16
O=C1CCCc2ccccc2N1Cc1ccc(Cl)cc1Cl	0.1	0.1	1	87*	-2	94*
CC1(C)C2CCC1(C)C(NC(=O)CCN1CCCCC1)C2 (stereo not given)	0.4	0.7	-4	62*	-1	28
CCCCOc1ccc(S(=O)(=O)n2c(C)nc3ccccc32)cc1	0.3	0.6	98	67*	-10	39
COCC(C)NC(C(=O)Nc1ccc(Cl)c([N+](=O)[O-])c1)c1ccccc1 (stereo not given)	·	·	4	·	-2	·
Fc1ccc(Sc2nc(-c3ccccc3)nnc2C(F)(F)F)cc1	0.6	0.9	18	38	1	14
CCCOc1ccc(-c2c(C(=O)N/N=C/c3ccc(OCC)cc3)nnn2-c2nonc2N)cc1	·	·	3	·	-2	·
C=CCNC(=O)c1ccc(CNS(=O)(=O)c2ccc(NC(C)=O)cc2)cc1	0.4	0.9	4	57*	0	9
O=C(NCCSCc1ccccc1)c1ccc(C2SCC(=O)N2Cc2ccccc2)cc1 (stereo not given)	0	0.1	17	97*	-2	92*
COCCn1c(CN(C)Cc2ccccc2)nc2c1c(=O)n(C)c(=O)n2C	0.5	0.9	0	47	2	11
CCN(CC)C(=O)COc1ccc(CC(=O)O)cc1OC	1	1.1	-3	2	0	-6
COc1ccc(S(=O)(=O)N2CC(O)CC2C(=O)OCC(=O)Nc2ccc(Cl)cn2)cc1 (stereo not given)	1.1	0.3	5	-7	-2	74*
CCCCc1nnc(NC(=O)C(C)Sc2nc(C)cc(=O)[nH]2)s1 (stereo not given)	0.8	0.9	·	23	·	13
O=C(O)Cc1ccc(C(=O)c2ccccc2F)s1	1	0.5	-9	-5	0	50*
COC(=O)c1cc(CN2CCN(c3ccccc3C)CC2)ccc1O	0.5	0.6	-2	51*	-2	41
CN1CCN(C(=O)CCC(=O)c2ccc(F)cc2)CC1	1.1	1	-28	-12	2	2
CCC(=O)N1c2ccc(S(=O)(=O)CCC(=O)N3CCn4c3nc3ccccc34)cc2CC1C (stereo not given)	0.5	0.7	·	47	·	26
CCc1[nH]nc2c1C(C(C)C)C(C#N)=C(N)O2 (stereo not given)	0.7	0.3	75	32	0	75*
